Source: PubChem BioAssay (National Center for Advancing Translational Sciences (NCATS))
DT40 TDP1 no CPT – qHTS for Inhibitors of human tyrosyl-DNA phosphodiesterase 1 (TDP1): qHTS in cells in absence of CPT | DT40 Tdp1-/- hTDP1 cells, no CPT, ATP luminescence, 48 h | Potency, µM (series often up to 46.2 µM), actives largely listed as inhibitors | 15% of 420,000 active | AID 686978, 2013; note: nearly all actives have a fitted effect of over 55% in size
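Readout: luminescence from CellTiter-Glo after 30 min in the dark at RT. Cells: DT40 Tdp1-/- with stable hTDP1, 400/well. Exposure: compounds alone, ≥48 hr, 37 °C.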
DT40 TDP1 CPT – DT40-hTDP1 cell growth loss with CPT; chicken DT40 Tdp1-/-;hTDP1 cells + 20 nM CPT, ATP luminescence, 48 h; Potency, µM (titrated, usually from 46.2 µM), most hits filed as inhibitors; 12% of 420,000 active; AID 686979; note: nearly all actives have a fitted effect of over 55% in size
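Chicken DT40 Tdp1-/- cells complemented with human TDP1, 400 cells/well, exposed to compounds plus 20 nM camptothecin for at least 48 h at 37 C; viability read as ATP content by CellTiter-Glo luminescence.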
HT1080-NT tox – kills 2HG-producing HT-1080-NT fibrosarcoma cells; HT-1080-NT fibrosarcoma viability, CellTiter-Glo ATP luminescence, 48 h; Potency, µM (top dose mostly 46.1 µM), usual class: cytotoxic; 1.6% of 360,000 active; AID 686970;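 note: NT is the 2HG producing partner of a matched IDH1 knockdown line; nearly all actives have a fitted effect of over 55% in size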
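A 48-hour cytotoxicity screen used HT-1080-NT cells plated 2 hours before compound delivery. ATP-based CellTiter-Glo luminescence measured viability, normalized to DMSO and no-cell controls.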
HT1080 IDH1KD tx – toxicity to HT-1080 IDH1 knockdown cells (counter line); HT-1080 IDH1 knockdown viability, ATP luminescence, 48 h; Potency, µM (series often up to 46.1 µM), usual class: cytotoxic; 2% of 360,000 active
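Luminescent ATP read-out (CellTiter-Glo, 10 min at room temperature) after 48 h compound exposure at 37 °C gave viability of IDH1-knockdown HT-1080 cells. Activity was normalised to DMSO and cell-free wells, then fitted as concentration-response curves.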
IL-1B inflam inh – inflammasome signaling inhibition, IL-1 beta readout | AID 743279 | THP-1 LPS/ATP IL-1B secretion, AlphaLISA, 16 h; stronger effect = lower value | 4.7% of 360,000 active | activity change, % at 57.5 µM; in the data active = activity change below about -50%; inconclusive = mostly about -30% to -49%
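THP-1 cells pretreated 1 hr with compounds (up to 57.5 uM final), then stimulated with LPS (250 ng/mL final) plus ATP (1.25 mM final); secreted IL-1B measured by AlphaLISA after 16 hr, decreased signal indicating inhibition.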
Each line names hits and unclear results; the compound was inactive in the other large screens. A selection: hits, their analogues and other compounds. The true share with any hit is near 19%. Unless noted, calls come from the whole dose curve; as a rule, active = well fitted curve in the direction sought with a large enough effect; inconclusive = small, poorly fitted or top-dose-only effect, or another doubt; inactive = no such curve, though single readings can be large; an effect the other way counts as inactive or inconclusive.

CC(=O)Nc1ccc(S(=O)(=O)N(Cc2cccnc2)Cc2cc3ccccc3[nH]c2=O)cc1	DT40 TDP1 no CPT 18µM, DT40 TDP1 CPT 16µM
C=CCOC(=O)C1=C(C)Nc2nc3ccccc3n2C1c1ccncc1 (configuration not stated)	DT40 TDP1 CPT inconclusive
O=C(/C=C/c1ccc(Cl)cc1Cl)N1CCN(c2ccc([N+](=O)[O-])c(N3CCOCC3)c2)CC1	DT40 TDP1 no CPT 23.1µM, DT40 TDP1 CPT inconclusive
O=C(Cc1cccc(NC(=O)C2CCCN(C(=O)CCc3ccccc3)C2)c1)Nc1cccc(C(=O)N2CCCCC2)c1 (configuration not stated)	DT40 TDP1 no CPT 21µM, DT40 TDP1 CPT 16µM
CCCC(=O)N1CCCC1(C)C(=O)NCc1c(F)ccc(C)c1F (configuration not stated)	none
COc1ccc(OC)c(Nc2nc(N)nc(CCl)n2)c1	DT40 TDP1 no CPT 18µM, DT40 TDP1 CPT 12µM, HT1080-NT tox inconclusive, HT1080 IDH1KD tx 16µM, IL-1B inflam inh -102
O=[N+]([O-])c1cc(S(=O)(=O)NCCN2CCOCC2)ccc1Sc1nnnn1-c1ccccc1	DT40 TDP1 no CPT 6.51µM, DT40 TDP1 CPT 5.8µM, HT1080-NT tox inconclusive, HT1080 IDH1KD tx inconclusive, IL-1B inflam inh -99.8
Cc1ccc(N2C(=O)CSC23C(=O)N(CC(=O)NC2CCCCC2)c2ccccc23)cc1 (configuration not stated)	none (no result: HT1080-NT tox, HT1080 IDH1KD tx, IL-1B inflam inh)
COc1ccc(Nc2c(-c3ccc(C)o3)nc3cc(C)ccn23)cc1	DT40 TDP1 no CPT 12µM, DT40 TDP1 CPT 15µM (no result: HT1080-NT tox, HT1080 IDH1KD tx, IL-1B inflam inh)
O=C1C2C(C(=O)N1/N=C/c1cc(Br)cc([N+](=O)[O-])c1O)C1C=CC2C12CC2 (configuration not stated)	DT40 TDP1 no CPT 16µM, DT40 TDP1 CPT inconclusive, IL-1B inflam inh inconclusive
O=C(CN1C(=O)NC(Cc2c[nH]c3ccccc23)C1=O)NCCc1ccc(F)cc1 (configuration not stated)	none
CCCCN(C)C(=O)c1sc(=O)n(CC(=O)c2ccccc2OC)c1C	DT40 TDP1 no CPT inconclusive, DT40 TDP1 CPT inconclusive
Cc1nonc1C(=O)N/N=C/c1ccc([N+](=O)[O-])o1	DT40 TDP1 no CPT 18µM, DT40 TDP1 CPT 5.8µM, HT1080 IDH1KD tx inconclusive
NS(=O)(=O)c1ccc(Sc2ccccn2)c([N+](=O)[O-])c1	DT40 TDP1 no CPT inconclusive (no result: IL-1B inflam inh)
CCc1nc2c(OCc3cc(Cl)cc(Cl)c3)cccn2c1N(C)C(=O)c1ccc(C)cc1	DT40 TDP1 no CPT inconclusive, DT40 TDP1 CPT 16.4µM, HT1080-NT tox inconclusive, HT1080 IDH1KD tx inconclusive, IL-1B inflam inh -57.1
Cc1ccc(-c2nc3ccccn3c2Nc2ccccc2C)s1	DT40 TDP1 no CPT 20.6µM, DT40 TDP1 CPT inconclusive (no result: HT1080-NT tox, HT1080 IDH1KD tx, IL-1B inflam inh)
Fc1c(F)c(C(F)(F)F)c(F)c(F)c1N/N=C\c1cccs1	DT40 TDP1 no CPT 18µM, DT40 TDP1 CPT 16µM, HT1080-NT tox inconclusive, IL-1B inflam inh -74
Cc1cc(CNC(=O)CCc2nnc(CCCc3ccccc3)o2)nn1C	none
CSc1nsc(N/N=C/c2ccccc2)c1C#N	DT40 TDP1 no CPT inconclusive
COc1ccc(C=C2NC(=O)NC2=O)cc1O	none
Cc1ccccc1N1CCN(C(=O)c2cc(-c3ccccc3)nc3c2cnn3C(C)C)CC1	none
CN(C)c1ccc(C(=O)Nc2cccc(-c3nc4cccnc4s3)c2)cc1	DT40 TDP1 no CPT 10µM, DT40 TDP1 CPT 5.8µM (no result: HT1080-NT tox, HT1080 IDH1KD tx, IL-1B inflam inh)
CC(Sc1nc(-c2ccccc2)cc(C(F)(F)F)n1)C(=O)N1CCCCC1 (configuration not stated)	DT40 TDP1 no CPT inconclusive, DT40 TDP1 CPT inconclusive
CC(C)c1nc2sc3ccccc3c(=O)c2c(=O)n1Cc1ccccc1	DT40 TDP1 no CPT 14.6µM, DT40 TDP1 CPT 16.4µM
CCOc1ccc(CN(C)C(=O)CCNC(=O)c2ccco2)cc1	none
C[C@H](CO)N1C[C@H](C)[C@@H](CN(C)Cc2ccc(-c3ccccc3)cc2)Oc2c(NC(=O)Nc3ccc(C(F)(F)F)cc3)cccc2C1=O	DT40 TDP1 no CPT inconclusive, DT40 TDP1 CPT 8.2µM
COc1ccc(CCNC(=O)COC(=O)CNS(=O)(=O)c2ccc(SC)c([N+](=O)[O-])c2)cc1	none
COC(=O)c1ccccc1NS(C)(=O)=O	none
CCn1c(=N)n(CC(O)COc2ccc(C)cc2)c2ccccc21 (configuration not stated)	DT40 TDP1 no CPT 16µM, DT40 TDP1 CPT 12µM, HT1080-NT tox inconclusive, HT1080 IDH1KD tx inconclusive (no result: IL-1B inflam inh)
